In PubChem BioAssay one finds z-score and composite z-score data, which are given here for five compounds.

Experiment [1] is described as follows: E. coli DRC41 culture turbidity changes, primary screen, E. coli filamentation inducer project, strain DRC41, OD650, 48 h (AID 1152).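 Also: E. coli MC1000 strain DRC41 lacking acrAB efflux pump and sulA.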 The note with it: E. coli DRC41 (acrAB sulA), higher = more signal, called active from +8 up or from −8 down.
Experiment [2] in a line: small-molecule binders of probe aLefty1, primary screen, biochemical, small-molecule microarray, 635/667 nm fluorescence (AID 1153).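 Also: score merges spot fluorescence with signal-to-noise ratio from the scanned slide images.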 The note with it: higher = more signal.
The nature of experiment [3]: PSAC antagonists in infected red cells, primary screen, cell-based, P. falciparum Indochina, OD700, 1 h (AID 1154). The note with it: P. falciparum Indochina infected RBC osmotic lysis, higher = more signal, called active from +8 up or from −8 down.
Experiment [4] is described as follows: PSAC antagonists in infected red cells, primary screen, cell-based, P. falciparum Indochina, OD700, 2 h (AID 1155).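 Also: lysis reports solute entry through the parasite surface anion channel PSAC; channel blockers reduce lysis of infected cells.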 The note with it: P. falciparum Indochina infected erythrocytes, osmotic lysis OD700; higher = more signal, called active from +8 up or from −8 down.
Experiment [5] can be described thus: osmotic lysis modulators in infected erythrocytes, primary screen, PSAC antagonist project, cell-based, P. falciparum Indochina, OD700, 3 h (AID 1156). The note with it: higher = more signal, called active from +8 up or from −8 down.
Experiment [6] is described as follows: PSAC antagonists in infected red cells, primary screen, cell-based, P. falciparum Indochina, OD700, 18 h (AID 1157). The note with it: P. falciparum Indochina infected erythrocytes, osmotic lysis OD700, 18 h; higher = more signal, called active from +8 up or from −8 down.
Experiment [7] is described as follows: modulators of S6 phosphorylation in cells, primary screen, cell-based, A549, cytoblot, luminescence, serum-stimulated (AID 1158).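 Also: serum-stimulated A549 lung adenocarcinoma cells; signal is phosphorylated S6 detected by cytoblot immunostaining with HRP secondary.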 The note with it: A549 phospho-S6 cytoblot, 5 h, higher = more signal.
The target in experiment [8] is NADPH oxidase 2 (Homo sapiens) (UniProt P04839). Briefly: NOX2-dependent H2O2 signal modulators, primary screen, NOX inhibitor project, cell-based, HEK293-NOX2, PMA-stimulated, Amplex Red fluorescence (AID 1159). Also: test concentration not given here. The note with it: 45 min, higher = more signal, called active from +8 up or from −8 down.
Experiment [9] addresses NADPH oxidase 4 (Homo sapiens) (UniProt Q9NPH5). Briefly: NOX4-dependent H2O2 signal modulators, primary screen, NOX inhibitor project, cell-based, HEK293-NOX4, tetracycline-induced, Amplex Red fluorescence (AID 1160). The note with it: 45 min, higher = more signal, called active from +8 up or from −8 down.
For experiment [10], the target named is NADPH oxidase 5 (Homo sapiens) (UniProt Q96PH1). Nature of the experiment: NOX5-dependent H2O2 signal modulators, primary screen, NOX inhibitor project, cell-based, HEK293-NOX5, Amplex Red fluorescence (AID 1161). The note with it: HEK293-NOX5, ionomycin, 45 min, higher = more signal.
Experiment [11] is described as follows: A549 cell viability effects, profiling panel, calcein-AM fluorescence, 48 h, basal (AID 1162). Also: test concentration not given here. The note with it: higher = more signal.
A short description of experiment [12]: adipocyte viability effects, profiling panel, cell-based, 3T3-L1 adipocytes, calcein-AM fluorescence, 48 h, basal (AID 1163). Also: test concentration not given here. The note with it: 3T3-L1 adipocytes viability, higher = more signal.
A short description of experiment [13]: HepG2 cell viability effects, profiling panel, calcein-AM fluorescence, 48 h, basal (AID 1164). Also: test concentration not given here. The note with it: higher = more signal.
Experiment [14] is described as follows: MM1S cell viability effects, profiling panel, calcein-AM fluorescence, 48 h, basal (AID 1165).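 Also: viability of MM1S multiple myeloma cells under basal unstimulated conditions; test concentration not given here.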 The note with it: higher = more signal.
A short description of experiment [15]: basal RPMI8226 viability, no added stimulus, profiling panel, cell-based, calcein-AM fluorescence, 48 h, PK04 Diversity Set (AID 1166).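 Also: cells grown under basal conditions without added stimulus; test concentration not given here.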 The note with it: RPMI8226 myeloma viability, higher = more signal.
Experiment [16] in a line: basal HepG2 mitochondrial membrane potential changes, profiling panel, cell-based, JC-1 fluorescence, 24 h, 100 nL compound (AID 1167). Also: test concentration not given here. The note with it: higher = more signal.
A short description of experiment [17]: basal 3T3-L1 adipocyte mitochondrial potential changes, profiling panel, cell-based, JC-1 fluorescence, 3T3-L1 adipocytes, 24 h, 100 nL compound (AID 1168). Also: test concentration not given here. The note with it: JC-1 mitochondrial fluorescence, higher = more signal, called active from +8 up or from −8 down.
A short description of experiment [18]: basal RPMI8226 mitochondrial membrane potential changes, profiling panel, cell-based, JC-1 fluorescence, 24 h, 100 nL compound (AID 1169). Also: test concentration not given here. The note with it: RPMI8226 myeloma, JC-1 mitochondrial potential fluorescence, higher = more signal.
Experiment [19] is described as follows: basal MM1S mitochondrial membrane potential changes, profiling panel, cell-based, JC-1 fluorescence, 24 h, 100 nL compound (AID 1170). Also: test concentration not given here. The note with it: higher = more signal.
Experiment [20] can be described thus: A549 lung cancer cell viability effects, profiling panel, resazurin fluorescence, 24 h, PK04 Diversity Set (AID 1171). Also: test concentration not given here. The note with it: higher = more signal, called active from +8 up or from −8 down.

Activity calls are given as the source filed them.

Chain of NADPH oxidase 2 (Homo sapiens) (P04839 whole entry, looked up): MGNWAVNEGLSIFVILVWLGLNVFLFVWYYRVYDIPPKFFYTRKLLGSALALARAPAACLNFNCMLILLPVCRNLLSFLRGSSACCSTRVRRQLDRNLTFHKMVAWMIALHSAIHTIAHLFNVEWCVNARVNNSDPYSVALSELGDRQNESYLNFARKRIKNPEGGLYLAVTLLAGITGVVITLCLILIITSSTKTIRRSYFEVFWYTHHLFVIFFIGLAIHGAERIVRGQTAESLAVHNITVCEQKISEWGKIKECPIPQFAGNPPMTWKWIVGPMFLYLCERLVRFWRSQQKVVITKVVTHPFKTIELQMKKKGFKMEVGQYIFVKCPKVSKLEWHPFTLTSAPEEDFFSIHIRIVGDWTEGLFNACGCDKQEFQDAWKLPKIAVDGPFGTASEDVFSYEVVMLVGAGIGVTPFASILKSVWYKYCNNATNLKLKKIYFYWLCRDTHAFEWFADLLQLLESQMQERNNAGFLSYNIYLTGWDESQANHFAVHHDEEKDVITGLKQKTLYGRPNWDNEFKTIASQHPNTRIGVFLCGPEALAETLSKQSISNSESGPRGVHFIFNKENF
Chain of NADPH oxidase 4 (Homo sapiens) (Q9NPH5 whole entry, looked up): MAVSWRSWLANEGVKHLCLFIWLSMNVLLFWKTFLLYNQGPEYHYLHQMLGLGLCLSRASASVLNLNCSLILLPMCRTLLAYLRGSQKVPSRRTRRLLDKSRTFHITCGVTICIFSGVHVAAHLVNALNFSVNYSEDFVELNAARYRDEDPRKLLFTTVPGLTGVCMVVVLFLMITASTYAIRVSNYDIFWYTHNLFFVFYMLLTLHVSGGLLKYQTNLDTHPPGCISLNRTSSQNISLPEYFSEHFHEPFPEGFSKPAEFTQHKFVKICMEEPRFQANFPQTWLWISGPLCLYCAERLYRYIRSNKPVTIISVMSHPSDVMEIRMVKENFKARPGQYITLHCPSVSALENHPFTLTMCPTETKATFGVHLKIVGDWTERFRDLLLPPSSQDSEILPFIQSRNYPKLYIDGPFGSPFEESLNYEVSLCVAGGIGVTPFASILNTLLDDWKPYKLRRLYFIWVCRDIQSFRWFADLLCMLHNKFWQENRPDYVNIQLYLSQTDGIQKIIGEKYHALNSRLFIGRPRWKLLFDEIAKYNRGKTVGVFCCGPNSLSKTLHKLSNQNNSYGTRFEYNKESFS
Chain of NADPH oxidase 5 (Homo sapiens) (Q96PH1 whole entry, looked up): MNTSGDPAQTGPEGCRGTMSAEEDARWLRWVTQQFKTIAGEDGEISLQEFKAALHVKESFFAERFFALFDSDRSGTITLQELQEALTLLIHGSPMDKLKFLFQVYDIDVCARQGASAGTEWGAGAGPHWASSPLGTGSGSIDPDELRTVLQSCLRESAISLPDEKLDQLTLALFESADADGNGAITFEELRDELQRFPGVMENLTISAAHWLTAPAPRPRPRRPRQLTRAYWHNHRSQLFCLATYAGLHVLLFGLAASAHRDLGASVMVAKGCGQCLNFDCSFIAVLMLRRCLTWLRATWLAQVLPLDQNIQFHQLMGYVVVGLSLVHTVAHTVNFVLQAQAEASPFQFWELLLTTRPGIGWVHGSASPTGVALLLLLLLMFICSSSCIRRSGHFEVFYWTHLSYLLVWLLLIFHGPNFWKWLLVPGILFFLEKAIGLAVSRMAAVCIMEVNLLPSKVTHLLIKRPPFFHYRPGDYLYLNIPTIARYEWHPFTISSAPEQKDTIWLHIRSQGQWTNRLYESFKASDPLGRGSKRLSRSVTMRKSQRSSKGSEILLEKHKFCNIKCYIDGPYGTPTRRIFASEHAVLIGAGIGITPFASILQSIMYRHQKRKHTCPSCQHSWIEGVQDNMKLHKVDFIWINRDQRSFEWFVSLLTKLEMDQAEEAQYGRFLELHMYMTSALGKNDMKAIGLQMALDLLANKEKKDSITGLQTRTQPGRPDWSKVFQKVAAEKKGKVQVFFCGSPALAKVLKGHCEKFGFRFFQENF

Turning to `COC(=O)c1c(CC[C@@H](CO)NC(=O)N[C@@H](C)Cn2cc(C3(O)CCCCC3)nn2)oc(C(C)=O)c1C(=O)OC`, the z-score in experiment [1] was -0.244 (inactive); in [3], 5.47 (inactive); in [4], -0.319 (inactive); in experiment [5], 1.01 (inactive); in experiment [6] it was -1.01 (inactive); in experiment [7] it was 0.813. Moreover, the z-score in [8] is -6.12 (inactive); in experiment [9], -2.61 (inactive); in experiment [10] it was -2.88; in experiment [11], 0.0154; in [12] it was 0.93; in [13], -0.0256. Besides, the z-score in experiment [14] was 0.0508; in [15], -1.82; in [16] it was -0.637; in experiment [17] it was 1.17 (inactive); in experiment [18], -0.44; in [19], 0.414. For the same compound, the z-score in experiment [20] is -1.04 (inactive). This compound gave a composite z-score in [2] of -0.0984.
Turning to `CC(C)C[C@H]1NC(=O)[C@@]23C(=O)N[C@@H](Cc4ccccc4)C2[C@H](C)[C@@]2(C)O[C@H]2C3/C=C/C/C=C\CNC(=O)[C@H](Cc2ccccc2)NC1=O` (stereo not given in full), the z-score in experiment [1] is -0.0044 (inactive); in experiment [3] it was 2.14 (inactive); in [4], -0.0365 (inactive); in [5], 1.58 (inactive); in experiment [6], 0.207 (inactive); in experiment [7] it was -0.175. In addition, the z-score in experiment [8] is 0.845 (inactive); in experiment [9] it was -0.847 (inactive); in experiment [10], 0.971; in experiment [11], -0.278; in experiment [12], 0.733; in experiment [13] it was -1.03. Also, the z-score in [14] was -0.207; in experiment [15], -0.567; in experiment [16], 0.804; in [17], -0.172 (inactive); in experiment [18], -1.09; in experiment [19], 0.687. In addition, the z-score in experiment [20] was 0.217 (inactive). This compound also had a composite z-score in experiment [2] of 0.0999.
As for `CCCCc1cn(C[C@H](Cc2ccccc2)NC(=O)N[C@H](CO)CCc2oc(C(C)=O)c(C(=O)OC)c2C(=O)OC)nn1`, the z-score is 0.135 (inactive) in experiment [1]; 1.66 (inactive) in experiment [3]; -0.983 (inactive) in experiment [4]; 1.21 (inactive) in [5]; -0.496 (inactive) in [6]; 0.847 in [7]. Also, the z-score in experiment [8] was -4.81 (inactive); in experiment [9], -2.87 (inactive); in [10], -2.48; in [11], -0.601; in experiment [12], 0.813; in [13] it was 0.132. Besides, the z-score in [14] was 0.787; in [15], -1.22; in experiment [16], 0.173; in experiment [17], 0.273 (inactive); in [18] it was 0.24; in experiment [19], 1. For the same compound, the z-score in [20] was -0.571 (inactive). This compound also gave a composite z-score in experiment [2] of 0.086.
For `COCCOC(=O)N1C(=O)[C@@]2(c3cc(C#Cc4ccc(OC)cc4)ccc31)[C@H](C(N)=O)[C@H]1C(=O)O[C@H](c3ccccc3)[C@H](c3ccccc3)N1[C@@H]2c1ccccc1OCCO`, the z-score is -0.289 (inactive) in [1]; 4.42 (inactive) in experiment [3]; 2.55 (inactive) in [4]; -0.499 (inactive) in experiment [5]; 1.59 (inactive) in experiment [6]; -0.413 in experiment [7]. In addition, the z-score in [8] is 2.38 (inactive); in experiment [9] it was 1.1 (inactive); in [10], 1.44; in experiment [11], -1.25; in experiment [12], 1.18; in experiment [13], -1.76. Besides, the z-score in [14] is -2.32; in experiment [15] it was -3.94; in experiment [16], -1.79; in experiment [17], 2.99 (inactive); in experiment [18], -0.994; in [19] it was -1.38. Besides, the z-score in experiment [20] is -1.85 (inactive). The compound further registered a composite z-score in experiment [2] of 0.358.
For the compound `C=C[C@H](COC(C)=O)N(C(=O)OC(C)(C)C)S(=O)(=O)c1ccc(Br)cc1`, the z-score in [1] was 1.34 (inactive); in experiment [3], 0.874 (inactive); in experiment [4] it was -0.141 (inactive); in experiment [5] it was -0.301 (inactive); in experiment [6], 0.0544 (inactive); in experiment [7] it was 0.314. Further, the z-score in experiment [8] was 0.406 (inactive); in experiment [9] it was 0.356 (inactive); in experiment [10] it was -0.772; in [11] it was 1.67; in experiment [12], 0.49; in experiment [13], 1.36. Also, the z-score in [14] was -0.138; in experiment [15], 0.0593; in [16], -0.87; in experiment [17], -0.614 (inactive); in experiment [18], -0.931; in [19], -0.406. Moreover, the z-score in experiment [20] is 0.708 (inactive). In addition, the composite z-score in experiment [2] came to 0.312.
